Rows were chosen to be rich in hits. Some 21% of all compounds tested hit in one or more screens of this group.
CHX counter – counter-screen hit for Shiga toxin inhibitors, cycloheximide; 12% of 300,000 active; cell reporter, cycloheximide protein synthesis inhibition counterscreen; AID 2314; max response, %; in the data active = max response mostly above about 13%, no sharp cut-off; inactive = mostly below about 14%; note: read at 38.3 µM for the half of the compounds with a filed dose; 0% is about no effect
Pf growth 48h – P. falciparum growth inhibition at 48 hours (one generation); Potency, µM (series often up to 28.7 µM), for inactives: at the top dose activity change, negative = inhibition, actives largely listed as inhibitors; 5.9% of 310,000 active; AID 504832; P. falciparum luciferase growth in erythrocytes, 48 h; note: potency is the fitted concentration of half-maximal effect; % is set by controls: 0 for no effect and ±100 for the full control effect
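Luciferase-expressing P. falciparum in infected erythrocytes (2% hematocrit, 0.1% parasitemia final) in RPMI 1640/0.5% Albumax were exposed to compound for 48 hours at 37 C, 5% CO2; growth read as luminescence.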
Pf growth 96h – P. falciparum growth inhibition at 96 hours. P. falciparum luciferase reporter growth, 96 h. Potency, µM (top dose mostly 28.7 µM), for the others: at the top dose activity change, negative = inhibition, hits mostly inhibitors. 6.9% of 320,000 active; note: potency is the fitted concentration of half-maximal effect; % is set by controls: 0 for no effect and ±100 for the full control effect
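Luminescence readout: decreased luciferase signal marks inhibited growth of reporter-expressing P. falciparum in infected red cells (2% hematocrit, 0.05% parasitemia final), exposed to compound two generations (96 h, 37 C, 5% CO2).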
NS1 function inh – inhibitors of influenza NS1 protein function. Potency, µM (series often up to 46.1 µM), for the others: at the top dose activity, positive = more growth. 0.4% of 270,000 active; calls by dose curve; note: potency is the fitted concentration of half-maximal effect; actives are rising curves; nearly all actives have a fitted effect of over 50% in size
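OD600 was taken as the measure of yeast growth restored by compound in an NS1-expressing S. cerevisiae strain. Cells had been washed out of glucose medium and diluted 1:100 into galactose -URA medium, pH 6.0.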
Shiga toxin inh – Shiga toxin inhibition | 9.2% of 290,000 active | Vero cells, Shiga toxin protein synthesis inhibition reporter | inhibition, % at 38.7 µM | AID 2315; in the data active = inhibition mostly above about 28%, no sharp cut-off; inactive = mostly below about 43%; note: 0% is about no effect
* marks the source's active call; other numbers are inactive results. Unless noted, calls come from the whole dose curve; as a rule, active = well fitted inhibition curve with a large enough effect; inconclusive = small, poorly fitted or top-dose-only effect, or another doubt; inactive = no such curve, though single readings can be large or run the other way.

COc1cc2c(cc1NC(=O)c1ccncc1)oc1ccccc12 was read as CHX counter 15, Pf growth 96h 170%, NS1 function inh -110% and Shiga toxin inh 36.
For O=C1C(c2ccccc2)=[N+]([O-])c2ccccc21 the results were Pf growth 48h 0.66µM* and Pf growth 96h 0.37µM*.
For COc1cc(OC)c(C(=O)Nc2cc(Cl)ccc2-n2cncn2)cc1OC the results were Pf growth 48h 5.9µM* and Pf growth 96h 5.9µM*.
`Oc1c(/C=N/c2ncn[nH]2)ccc2ccccc12` gave CHX counter 27*, Pf growth 48h 26%, Pf growth 96h 6%, NS1 function inh -78% and Shiga toxin inh 66*.
`Cc1ccc(N(C(=O)c2csnn2)C(C(=O)NC2CCCCC2)c2ccncc2)c(C)c1` (configuration not stated) gave CHX counter -2, Pf growth 48h -20%, Pf growth 96h inconclusive, NS1 function inh -5% and Shiga toxin inh 8.
Screening O=C(Cn1cc(C(=O)COc2ccccc2)c2ccccc21)NCc1ccco1 returned CHX counter 25*, Pf growth 48h -14%, Pf growth 96h 161%, NS1 function inh inconclusive and Shiga toxin inh 52*.
COc1ccccc1C(=O)NCCC(=O)N(C)CC(=O)Nc1c(Cl)cccc1Cl was read as Pf growth 48h inconclusive and Pf growth 96h 12%.
For Nn1c(SCc2cn3ccsc3n2)nnc1-c1ccncc1 the results were CHX counter -5, Pf growth 48h 16%, Pf growth 96h 32%, NS1 function inh 0% and Shiga toxin inh 16.
For c1ccc(Cc2ccc(OCCN3CCOCC3)cc2)cc1 the results were CHX counter 21*, Pf growth 48h 7%, Pf growth 96h 50%, NS1 function inh -17% and Shiga toxin inh 55*.
Screening COc1ccc2oc(=O)c(NC(=O)C3CCCCC3)cc2c1 returned CHX counter -3, Pf growth 48h 72%, Pf growth 96h 13µM*, NS1 function inh 2% and Shiga toxin inh 3.
Screening c1ccc2c(c1)Cc1ccccc1O2 returned Pf growth 48h 10% and Pf growth 96h 118%.
c1ccc(CCc2nc(-c3ccc(-n4cccc4)cc3)no2)cc1 was read as CHX counter -14, Pf growth 96h -89%, NS1 function inh -5% and Shiga toxin inh -15.
Screening Cc1cccc(C(=O)N/N=C/c2ccncc2)c1 returned CHX counter 14*, Pf growth 48h 32%, Pf growth 96h inconclusive, NS1 function inh -8% and Shiga toxin inh 6.
Screening O=C(N/N=C/c1ccc2c(c1)OCO2)C1CC1 returned CHX counter 37*, Pf growth 48h 108%, Pf growth 96h 96%, NS1 function inh -16% and Shiga toxin inh 49*.
For CC(C)CCCC(C)CCCC(C)CCCC(C)C(=O)O (configuration not stated) the results were CHX counter -3 and Shiga toxin inh 21.
`COC(=O)c1ccc(-c2ccc(/C=N/NC(=O)Cc3nnc(N)s3)o2)cc1` gave CHX counter 24*, Pf growth 48h 60%, Pf growth 96h 128%, NS1 function inh 9% and Shiga toxin inh 39.
O=C(CN(CCCN1CCOCC1)C(=O)Cn1nnc(-c2ccc(F)cc2)n1)NC1CCCCC1 was read as CHX counter -1, Pf growth 48h -13%, Pf growth 96h 1%, NS1 function inh 6% and Shiga toxin inh -19.
For Cc1c(Nc2ncnc3c2cnn3-c2ccccc2)c(=O)n(-c2ccccc2)n1C the results were CHX counter 1, Pf growth 48h -44%, NS1 function inh -11% and Shiga toxin inh 18.
For CCCCCCCC/C=C\CCCCCCCCN the results were Pf growth 48h -2% and Pf growth 96h -1%.
Screening Cc1ccc(CN2CCN(Cc3ccon3)CC2CCO)cc1 (configuration not stated) returned CHX counter -4, Pf growth 48h -2%, Pf growth 96h 10µM*, NS1 function inh 3% and Shiga toxin inh -24.

Assay outcomes (PubChem)
